In article PMC7862700, “An all-to-all approach to the identification of sequence-specific readers for epigenetic DNA modifications on cytosine”:

Legend:
Experiment in all cases: DAPPL (digital affinity profiling via proximity ligation, sequencing); 10 mM Tris-HCl pH 7.5, 50 mM NaCl, 1 mM DTT, 4% glycerol, room temperature, 30 min; GST-TFs on glutathione beads, 16-mer random dsDNA library, 0.1% formaldehyde crosslink after washing; high values mean tight binding
FEV = biological target: T1, FEV (Homo sapiens, UniProt Q99581 1-238); settings: protein: recombinant; tags: N-terminal GST; dsDNA, one strand shown
T1 sequence: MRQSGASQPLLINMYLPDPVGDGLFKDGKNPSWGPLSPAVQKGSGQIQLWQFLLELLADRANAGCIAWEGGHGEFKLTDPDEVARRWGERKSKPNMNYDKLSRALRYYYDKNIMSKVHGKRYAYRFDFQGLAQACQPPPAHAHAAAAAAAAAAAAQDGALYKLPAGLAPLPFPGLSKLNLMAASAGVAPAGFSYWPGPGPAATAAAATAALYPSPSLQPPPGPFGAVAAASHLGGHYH
Outline: (§1)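 Binding signal is each hexamer's read frequency for a factor divided by its frequency in the tag-only sample. The factors were GST-fused human transcription factors from yeast, captured on glutathione beads, DNA-barcoded and pooled with that sample. Pools were incubated with 200 nmole of a random double-stranded 16-mer DNA library in Tris/NaCl/DTT/glycerol buffer at room temperature for 30 min, then washed, crosslinked with 0.1% formaldehyde, proximity-ligated with BsaI/T4 ligase (1 h, 37 °C), PCR-amplified and sequenced on an Illumina NextSeq500.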

ETV5 = ETV5 (Homo sapiens, UniProt P41161 1-510); settings: protein: recombinant; tags: N-terminal GST; dsDNA, one strand shown
Outline: as §1

HSF1 = HSF1 (Homo sapiens, UniProt Q00613 1-529); settings: protein: recombinant; tags: N-terminal GST; chain copies: 3; dsDNA, one strand shown
Outline: as §1

SPIC = biological target: T2, SPIC (Homo sapiens, UniProt Q8N5J4 1-248); settings: protein: recombinant; tags: N-terminal GST; dsDNA, one strand shown
T2 sequence: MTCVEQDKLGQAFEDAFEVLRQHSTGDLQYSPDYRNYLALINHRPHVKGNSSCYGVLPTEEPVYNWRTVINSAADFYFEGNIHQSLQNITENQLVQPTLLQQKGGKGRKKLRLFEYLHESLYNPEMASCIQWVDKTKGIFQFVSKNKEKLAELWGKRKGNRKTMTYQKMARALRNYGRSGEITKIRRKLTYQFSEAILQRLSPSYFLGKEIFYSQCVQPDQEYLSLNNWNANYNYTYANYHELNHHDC
Outline: as §1

ELF4 = ELF4 (Homo sapiens, UniProt Q99607 1-663); settings: protein: recombinant; tags: N-terminal GST; dsDNA, one strand shown
Outline: as §1

ELK4 = biological target: T3, ELK4 (Homo sapiens, UniProt P28324-2 1-405); settings: protein: recombinant; tags: N-terminal GST; dsDNA, one strand shown
T3 sequence: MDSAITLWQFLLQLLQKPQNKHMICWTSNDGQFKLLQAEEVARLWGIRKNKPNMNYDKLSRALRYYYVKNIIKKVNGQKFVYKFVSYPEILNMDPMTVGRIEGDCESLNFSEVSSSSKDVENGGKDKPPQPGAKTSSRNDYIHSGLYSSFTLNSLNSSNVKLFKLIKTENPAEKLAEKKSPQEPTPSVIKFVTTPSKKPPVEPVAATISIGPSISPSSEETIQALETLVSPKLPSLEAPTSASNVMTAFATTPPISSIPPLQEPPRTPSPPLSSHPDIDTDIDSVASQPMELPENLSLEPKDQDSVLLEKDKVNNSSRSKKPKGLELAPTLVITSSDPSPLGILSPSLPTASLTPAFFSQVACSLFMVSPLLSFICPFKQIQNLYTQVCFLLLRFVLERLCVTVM
Outline: as §1

ETV2 = biological target: T4, ETV2 (Homo sapiens, UniProt O00321 1-342); settings: protein: recombinant; tags: N-terminal GST; dsDNA, one strand shown
T4 sequence: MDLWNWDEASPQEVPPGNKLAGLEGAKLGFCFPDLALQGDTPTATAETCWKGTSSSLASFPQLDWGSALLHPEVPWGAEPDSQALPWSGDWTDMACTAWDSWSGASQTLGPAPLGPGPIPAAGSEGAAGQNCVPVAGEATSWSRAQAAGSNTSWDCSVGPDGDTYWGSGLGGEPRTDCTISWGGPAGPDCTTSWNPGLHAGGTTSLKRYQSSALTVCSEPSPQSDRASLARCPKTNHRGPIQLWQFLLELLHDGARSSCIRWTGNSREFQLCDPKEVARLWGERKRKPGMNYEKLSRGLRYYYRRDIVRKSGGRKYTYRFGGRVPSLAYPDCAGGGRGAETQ
Outline: as §1

ELF3 = biological target: T5, ELF3 (Homo sapiens, UniProt P78545 1-371); settings: protein: recombinant; tags: N-terminal GST; dsDNA, one strand shown
T5 sequence: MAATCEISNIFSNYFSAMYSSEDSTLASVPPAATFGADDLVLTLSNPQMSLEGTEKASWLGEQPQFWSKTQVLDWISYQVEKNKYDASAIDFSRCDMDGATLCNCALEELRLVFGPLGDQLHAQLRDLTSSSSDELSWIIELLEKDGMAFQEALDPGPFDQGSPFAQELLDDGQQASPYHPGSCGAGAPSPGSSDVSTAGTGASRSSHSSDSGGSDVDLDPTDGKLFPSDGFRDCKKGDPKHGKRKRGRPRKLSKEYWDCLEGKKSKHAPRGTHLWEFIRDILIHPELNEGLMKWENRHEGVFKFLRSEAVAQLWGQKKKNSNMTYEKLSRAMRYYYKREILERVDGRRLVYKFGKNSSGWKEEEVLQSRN
Outline: as §1

CRX = CRX (Homo sapiens, UniProt O43186 1-299); settings: protein: recombinant; tags: N-terminal GST; dsDNA, one strand shown
Outline: as §1

ETV1 = ETV1 (Homo sapiens, UniProt P50549 1-477); settings: protein: recombinant; tags: N-terminal GST; dsDNA, one strand shown
Outline: as §1

ERF = biological target: T6, ERF (Homo sapiens, UniProt P50548 1-548); settings: protein: recombinant; tags: N-terminal GST; dsDNA, one strand shown
T6 sequence: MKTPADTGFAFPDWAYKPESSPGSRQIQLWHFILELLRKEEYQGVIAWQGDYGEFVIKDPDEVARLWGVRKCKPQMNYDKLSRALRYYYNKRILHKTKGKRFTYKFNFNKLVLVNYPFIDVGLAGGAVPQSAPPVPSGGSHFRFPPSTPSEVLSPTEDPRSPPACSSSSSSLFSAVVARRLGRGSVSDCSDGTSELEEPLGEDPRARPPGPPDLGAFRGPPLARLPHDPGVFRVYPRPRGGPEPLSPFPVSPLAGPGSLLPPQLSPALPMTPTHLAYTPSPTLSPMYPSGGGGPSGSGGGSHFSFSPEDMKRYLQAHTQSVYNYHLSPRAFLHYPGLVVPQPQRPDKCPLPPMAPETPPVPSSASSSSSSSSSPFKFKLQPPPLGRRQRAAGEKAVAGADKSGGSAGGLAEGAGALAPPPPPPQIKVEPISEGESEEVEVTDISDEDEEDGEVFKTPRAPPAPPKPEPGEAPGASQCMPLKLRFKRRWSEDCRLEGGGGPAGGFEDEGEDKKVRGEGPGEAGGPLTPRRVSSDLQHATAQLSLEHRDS
Outline: as §1

ETV3L = biological target: T7, ETV3L (Homo sapiens, UniProt Q6ZN32 1-361); settings: protein: recombinant; tags: N-terminal GST; dsDNA, one strand shown
T7 sequence: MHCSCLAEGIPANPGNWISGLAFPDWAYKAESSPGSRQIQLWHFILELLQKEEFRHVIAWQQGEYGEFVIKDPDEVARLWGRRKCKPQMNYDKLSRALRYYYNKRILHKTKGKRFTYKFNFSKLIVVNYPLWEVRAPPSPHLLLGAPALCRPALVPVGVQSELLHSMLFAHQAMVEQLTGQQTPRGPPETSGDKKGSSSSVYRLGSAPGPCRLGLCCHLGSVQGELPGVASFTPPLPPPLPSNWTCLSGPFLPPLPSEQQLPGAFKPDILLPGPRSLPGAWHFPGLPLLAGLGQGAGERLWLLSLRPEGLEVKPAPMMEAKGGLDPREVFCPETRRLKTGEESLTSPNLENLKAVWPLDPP
Outline: as §1

ETS2 = biological target: T8, ETS2 (Homo sapiens, UniProt P15036 1-469); settings: protein: recombinant; tags: N-terminal GST; dsDNA, one strand shown
T8 sequence: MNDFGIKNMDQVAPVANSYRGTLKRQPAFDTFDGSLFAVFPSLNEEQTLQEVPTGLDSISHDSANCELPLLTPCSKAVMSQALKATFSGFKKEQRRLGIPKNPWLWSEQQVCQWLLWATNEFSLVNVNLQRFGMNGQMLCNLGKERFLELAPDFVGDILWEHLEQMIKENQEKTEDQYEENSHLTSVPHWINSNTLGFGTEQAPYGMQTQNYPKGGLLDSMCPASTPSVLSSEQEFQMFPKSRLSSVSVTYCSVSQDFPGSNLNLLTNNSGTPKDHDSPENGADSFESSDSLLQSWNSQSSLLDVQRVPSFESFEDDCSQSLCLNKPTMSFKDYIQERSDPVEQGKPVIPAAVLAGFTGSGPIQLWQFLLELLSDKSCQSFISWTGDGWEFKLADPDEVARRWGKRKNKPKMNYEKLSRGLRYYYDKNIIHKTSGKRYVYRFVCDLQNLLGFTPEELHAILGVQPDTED
Outline: as §1

SPDEF = biological target: T9, SPDEF (Homo sapiens, UniProt O95238 1-335); settings: protein: recombinant; tags: N-terminal GST; dsDNA, one strand shown
T9 sequence: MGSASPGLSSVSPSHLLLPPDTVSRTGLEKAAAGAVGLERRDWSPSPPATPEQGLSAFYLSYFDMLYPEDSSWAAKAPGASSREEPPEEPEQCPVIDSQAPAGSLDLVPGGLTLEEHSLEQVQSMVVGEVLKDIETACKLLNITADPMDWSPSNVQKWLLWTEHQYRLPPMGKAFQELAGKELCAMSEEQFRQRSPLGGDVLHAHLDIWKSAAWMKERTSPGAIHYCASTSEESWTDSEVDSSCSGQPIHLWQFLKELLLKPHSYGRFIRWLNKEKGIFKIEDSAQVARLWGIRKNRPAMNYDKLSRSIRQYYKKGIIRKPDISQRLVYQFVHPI
Outline: as §1

ETV7 = biological target: T10, ETV7 (Homo sapiens, UniProt Q9Y603 1-341); settings: protein: recombinant; tags: N-terminal GST; dsDNA, one strand shown
T10 sequence: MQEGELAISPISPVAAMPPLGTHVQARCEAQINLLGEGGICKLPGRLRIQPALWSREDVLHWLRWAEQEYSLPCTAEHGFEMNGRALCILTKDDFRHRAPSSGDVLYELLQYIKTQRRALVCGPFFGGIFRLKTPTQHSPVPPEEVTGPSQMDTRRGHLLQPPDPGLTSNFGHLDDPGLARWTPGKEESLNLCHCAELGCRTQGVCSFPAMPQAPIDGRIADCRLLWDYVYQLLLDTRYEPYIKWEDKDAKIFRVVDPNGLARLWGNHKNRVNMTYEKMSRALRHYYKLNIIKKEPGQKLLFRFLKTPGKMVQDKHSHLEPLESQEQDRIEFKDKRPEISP
Outline: as §1

ELF5 = biological target: T11, ELF5 (Homo sapiens, UniProt Q9UKW6-2 1-255); settings: protein: recombinant; tags: N-terminal GST; dsDNA, one strand shown
T11 sequence: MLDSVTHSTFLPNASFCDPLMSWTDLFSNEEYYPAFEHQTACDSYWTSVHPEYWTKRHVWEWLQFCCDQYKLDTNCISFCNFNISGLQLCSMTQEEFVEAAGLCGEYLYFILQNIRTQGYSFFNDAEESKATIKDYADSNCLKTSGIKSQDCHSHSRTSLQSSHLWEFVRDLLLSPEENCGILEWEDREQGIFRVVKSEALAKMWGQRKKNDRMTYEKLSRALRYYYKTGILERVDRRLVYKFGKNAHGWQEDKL
Outline: as §1

ETV3 = biological target: T12, ETV3 (Homo sapiens, UniProt P41162-2 1-143); settings: protein: recombinant; tags: N-terminal GST; dsDNA, one strand shown
T12 sequence: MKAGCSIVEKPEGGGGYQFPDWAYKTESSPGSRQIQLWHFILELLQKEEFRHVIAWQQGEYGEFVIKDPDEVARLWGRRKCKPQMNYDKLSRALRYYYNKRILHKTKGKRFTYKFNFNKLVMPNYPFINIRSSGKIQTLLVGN
Outline: as §1

ETV6 = ETV6 (Homo sapiens, UniProt P41212 1-452); settings: protein: recombinant; tags: N-terminal GST; dsDNA, one strand shown
Outline: as §1

ETV1, sequence (P50549 whole entry): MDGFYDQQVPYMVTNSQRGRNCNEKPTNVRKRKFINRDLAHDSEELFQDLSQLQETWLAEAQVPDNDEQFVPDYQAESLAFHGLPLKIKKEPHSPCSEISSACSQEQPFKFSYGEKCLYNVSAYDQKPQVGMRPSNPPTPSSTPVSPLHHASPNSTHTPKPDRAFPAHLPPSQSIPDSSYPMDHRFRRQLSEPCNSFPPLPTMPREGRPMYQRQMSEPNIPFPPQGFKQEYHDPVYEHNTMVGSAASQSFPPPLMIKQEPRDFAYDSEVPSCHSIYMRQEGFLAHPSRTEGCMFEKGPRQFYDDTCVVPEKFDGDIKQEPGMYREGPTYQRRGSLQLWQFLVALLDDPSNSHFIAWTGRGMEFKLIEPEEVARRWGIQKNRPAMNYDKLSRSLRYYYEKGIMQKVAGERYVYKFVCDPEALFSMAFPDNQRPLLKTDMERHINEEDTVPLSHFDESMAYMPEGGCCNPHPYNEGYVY
HSF1, sequence (Q00613 whole entry): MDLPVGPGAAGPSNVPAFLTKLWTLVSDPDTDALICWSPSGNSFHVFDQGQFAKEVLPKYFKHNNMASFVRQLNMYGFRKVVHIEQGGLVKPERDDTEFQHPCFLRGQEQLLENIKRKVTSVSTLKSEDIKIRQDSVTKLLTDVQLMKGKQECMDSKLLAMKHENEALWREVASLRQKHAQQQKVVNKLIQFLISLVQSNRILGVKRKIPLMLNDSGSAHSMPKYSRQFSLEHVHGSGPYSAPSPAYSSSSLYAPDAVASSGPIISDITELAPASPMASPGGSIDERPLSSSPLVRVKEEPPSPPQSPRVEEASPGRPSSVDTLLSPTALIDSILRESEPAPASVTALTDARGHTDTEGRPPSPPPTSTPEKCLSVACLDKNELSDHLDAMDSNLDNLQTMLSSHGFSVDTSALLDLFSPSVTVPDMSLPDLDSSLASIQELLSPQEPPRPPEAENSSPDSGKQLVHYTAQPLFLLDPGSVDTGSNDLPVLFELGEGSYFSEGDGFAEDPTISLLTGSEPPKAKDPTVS
ETV6, sequence (P41212 whole entry): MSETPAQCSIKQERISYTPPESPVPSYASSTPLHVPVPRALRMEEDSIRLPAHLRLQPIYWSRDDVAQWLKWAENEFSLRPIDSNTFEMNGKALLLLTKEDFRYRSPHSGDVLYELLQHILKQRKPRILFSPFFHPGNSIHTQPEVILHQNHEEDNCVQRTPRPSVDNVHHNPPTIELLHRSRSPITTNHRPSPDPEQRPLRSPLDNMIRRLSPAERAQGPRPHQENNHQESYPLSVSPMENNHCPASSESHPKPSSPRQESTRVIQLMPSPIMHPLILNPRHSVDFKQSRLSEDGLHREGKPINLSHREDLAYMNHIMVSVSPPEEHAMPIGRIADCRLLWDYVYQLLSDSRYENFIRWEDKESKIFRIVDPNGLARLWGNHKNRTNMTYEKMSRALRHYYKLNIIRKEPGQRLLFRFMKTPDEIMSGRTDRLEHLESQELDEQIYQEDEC
ELF4, sequence (Q99607 whole entry): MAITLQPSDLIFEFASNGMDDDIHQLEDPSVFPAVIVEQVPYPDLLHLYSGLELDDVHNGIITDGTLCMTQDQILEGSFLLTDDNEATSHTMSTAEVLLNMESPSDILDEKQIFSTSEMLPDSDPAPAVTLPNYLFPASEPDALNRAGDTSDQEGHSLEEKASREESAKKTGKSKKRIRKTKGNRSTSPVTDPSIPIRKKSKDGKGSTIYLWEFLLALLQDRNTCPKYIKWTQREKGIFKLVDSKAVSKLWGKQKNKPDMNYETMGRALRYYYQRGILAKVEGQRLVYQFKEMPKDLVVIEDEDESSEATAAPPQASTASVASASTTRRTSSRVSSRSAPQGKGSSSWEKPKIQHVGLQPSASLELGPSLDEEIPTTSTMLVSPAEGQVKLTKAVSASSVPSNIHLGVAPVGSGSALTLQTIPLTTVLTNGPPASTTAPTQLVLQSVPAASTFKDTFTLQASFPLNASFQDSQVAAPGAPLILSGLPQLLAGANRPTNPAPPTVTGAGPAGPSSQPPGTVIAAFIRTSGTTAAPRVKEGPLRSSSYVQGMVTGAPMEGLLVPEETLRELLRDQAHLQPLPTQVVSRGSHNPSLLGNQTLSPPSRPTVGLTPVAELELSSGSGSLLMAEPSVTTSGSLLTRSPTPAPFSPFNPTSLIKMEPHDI
ETV5, sequence (P41161 whole entry): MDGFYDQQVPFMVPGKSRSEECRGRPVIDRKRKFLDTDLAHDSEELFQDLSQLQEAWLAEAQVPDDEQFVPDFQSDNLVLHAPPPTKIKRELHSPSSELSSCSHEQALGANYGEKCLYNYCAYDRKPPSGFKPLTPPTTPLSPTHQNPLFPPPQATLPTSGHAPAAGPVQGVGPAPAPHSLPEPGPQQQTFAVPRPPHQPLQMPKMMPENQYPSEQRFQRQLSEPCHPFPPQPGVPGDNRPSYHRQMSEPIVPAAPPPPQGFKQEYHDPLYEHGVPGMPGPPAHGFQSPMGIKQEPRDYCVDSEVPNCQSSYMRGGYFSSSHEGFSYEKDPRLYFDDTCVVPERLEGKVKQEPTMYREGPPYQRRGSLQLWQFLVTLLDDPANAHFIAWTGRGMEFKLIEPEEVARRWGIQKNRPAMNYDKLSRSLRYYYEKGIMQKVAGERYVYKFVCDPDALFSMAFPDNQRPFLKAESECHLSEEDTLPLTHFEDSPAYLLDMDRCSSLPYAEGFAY
CRX, sequence (O43186 whole entry): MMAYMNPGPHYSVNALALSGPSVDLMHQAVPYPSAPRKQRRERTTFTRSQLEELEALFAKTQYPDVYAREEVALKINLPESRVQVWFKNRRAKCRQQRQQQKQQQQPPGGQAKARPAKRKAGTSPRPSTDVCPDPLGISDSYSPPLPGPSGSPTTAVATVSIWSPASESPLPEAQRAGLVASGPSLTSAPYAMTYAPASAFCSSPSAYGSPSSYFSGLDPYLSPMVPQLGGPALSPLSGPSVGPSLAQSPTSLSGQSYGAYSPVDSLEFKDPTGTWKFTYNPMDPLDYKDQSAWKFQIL

Question: What does the source list for ACTTCC?
Answer: binding signal (FEV): 12.4 fold enrichment (6-mer frequency, TF over GST control); binding signal (ETV5): 8.86 fold enrichment (6-mer frequency, TF over GST control); binding signal (HSF1): 1.55 fold enrichment (6-mer frequency, TF over GST control); binding signal (SPIC): 8.15 fold enrichment (6-mer frequency, TF over GST control); binding signal (ELF4): 7.63 fold enrichment (6-mer frequency, TF over GST control); binding signal (ELK4): 6.63 fold enrichment (6-mer frequency, TF over GST control); binding signal (ETV2): 8.23 fold enrichment (6-mer frequency, TF over GST control); binding signal (ELF3): 7.67 fold enrichment (6-mer frequency, TF over GST control); binding signal (CRX): 1.21 fold enrichment (6-mer frequency, TF over GST control); binding signal (ETV1): 8.66 fold enrichment (6-mer frequency, TF over GST control); binding signal (ERF): 7.03 fold enrichment (6-mer frequency, TF over GST control); binding signal (ETV3L): 7.94 fold enrichment (6-mer frequency, TF over GST control); binding signal (ETS2): 8.81 fold enrichment (6-mer frequency, TF over GST control); binding signal (SPDEF): 8.64 fold enrichment (6-mer frequency, TF over GST control); binding signal (ETV7): 7.8 fold enrichment (6-mer frequency, TF over GST control); binding signal (ELF5): 12.5 fold enrichment (6-mer frequency, TF over GST control); binding signal (ETV3): 9.02 fold enrichment (6-mer frequency, TF over GST control); binding signal (ETV6): 10.9 fold enrichment (6-mer frequency, TF over GST control)
